A short description of assay [1]: qHTS assay for small molecule agonists of the p53 signaling pathway (AID 651631; calls by dose curve; further: nearly all actives have a fitted effect of over 15% in size; further: potency means the concentration at half of the fitted maximal effect). In short, it runs like this: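 We treat p53RE-bla HCT-116 cells with compounds for 16 h at 37 °C, add LiveBLAzer B/G FRET substrate for 2 h at room temperature, and measure fluorescence intensity.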
Assay [2] in a line: qHTS assay for small molecules that induce genotoxicity in human embryonic kidney cells expressing luciferase-tagged ATAD5 (AID 651632). Further: nearly all actives have a fitted effect of over 15% in size. In short, it runs like this:
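Luminescent reporter readout, HEK293T ATAD5-luc line: 16 hr drug exposure (37C, 5% CO2) followed by Amplite, 30 min RT.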
Background: qHTS replaces the single test concentration by a dilution series.

Assay [3] is described as follows: qHTS assay for small molecule agonists of the p53 signaling pathway - cell viability (AID 651633; calls by dose curve; further: nearly all actives have a fitted effect of over 30% in size; further: potency means the concentration at half of the fitted maximal effect). In short, it runs like this:
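p53RE-bla cells, seeded at 4,000 per well and rested 5 h at 37 C/5% CO2, received compounds in DMSO for 16 h at 37 C. CellTiter-Glo was then added, and luminescence was read after 30 min at room temperature to gauge cytotoxicity.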

Assay [4] in a line: qHTS assay for small molecules that induce genotoxicity in human embryonic kidney cells expressing luciferase-tagged ATAD5 - cell viability (AID 651634; calls by dose curve; further: nearly all actives have a fitted effect of over 25% in size; further: potency means the concentration at half of the fitted maximal effect). In short, it runs like this: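 Viability read: CellTiter-Fluor fluorescence, 30 min at 37C. Cells: HEK293T, luciferase-tagged ATAD5. Exposure: 15.5 hr, 37C, 5% CO2, compound or DMSO vehicle.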
Assay [5] can be described thus: qHTS assay for small molecule disruptors of the mitochondrial membrane potential - cell viability (AID 720634; calls by dose curve;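 further: human HepG2 liver cancer cells; series mostly up to about 83 µM; nearly all actives have a fitted effect of over 20% in size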). In short, it runs like this:
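HepG2, 1 hr compound, 37 C. ATP luminescence via CellTiter-Glo, 30 min RT, same well as m-MPI.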

The nature of assay [6]: qHTS assay for small molecule disruptors of the mitochondrial membrane potential (AID 720635). Further: potency means the concentration at half of the fitted maximal effect. The method, boiled down:
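HepG2 cells (2,000/well) attached overnight at 37C, then took compound for 1 hr at 37C, 5% CO2. Mito-MPS dye was added for 30 min; fluorescence was read at 490/535 nm (monomers) and 540/590 nm (aggregates).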

Assay [7] can be described thus: qHTS assay to test for compound auto fluorescence at 590 nm (red) in HepG2 cells (AID 720674). In short, it runs like this:
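Rose Bengal sodium served as the red fluorophore standard. HepG2 monolayers (overnight attachment, MEM with 10% FBS) were exposed to test compounds for 1 hr at 37 C and read at Ex 540/Em 590 nm.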

A short description of assay [8]: qHTS assay to test for compound auto fluorescence at 535 nm (green) in HepG2 cells (AID 720675).
Assay [9] is described as follows: qHTS assay to test for compound auto fluorescence at 460 nm (blue) in HEK293 cells (AID 720678). In short, it runs like this: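 Cells were seeded and left to adhere for 4-5 hr at 37C. Compounds were then pin-transferred. After an overnight incubation at 37C under 5% CO2, intrinsic fluorescence at 405/460 nm was measured and referenced to triamterene.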
Assay [10] is described as follows: qHTS assay to test for compound auto fluorescence at 590 nm (red) in HEK293 cells (AID 720679). In short, it runs like this:
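Each well held 2,000 HEK293 cells in medium containing 10% dialyzed FBS. Following 4-5 hr attachment at 37C, 23 nL test compound or DMSO was added; plates sat overnight, and red fluorescence (540/590nm) was recorded.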

Inconclusive results are not listed. Calls of active or inactive are those of the source. Unless noted, the call rests on the fitted dose curve; in most records, active means well fitted curve in the direction sought with a large enough effect in the repeat runs; inconclusive means weak or mixed curves; inactive means no such curve, though single readings can be large; an effect the other way counts as inactive or inconclusive.

Turning to `CCCCCCC#N`, the Potency entry in [1], in assay [2], in assay [3], in assay [4], in assay [5] and in [6] was “inactive” in each case. In addition, the outcome in [7], in [8], in [9] and in [10] was inactive.
Turning to `C=CCC1([C@H](C)CCC)C(=O)NC(=O)NC1=O`, the Potency entry in assay [1], in [2], in [3], in assay [4], in [5] and in assay [6] was “inactive” in each case. In addition, the compound was classed as inactive in assay [7], in assay [8], in [9] and in [10].
With `COC(=O)C(Cl)C(=O)OC`, the Potency entry in assay [1], in assay [2], in assay [3], in assay [4], in [5] and in [6] was “inactive” in each case. Also, the compound was classed as inactive in assay [7], in assay [8], in assay [9] and in assay [10].
Regarding `CC(C)(CCl)C(=O)Cl`, the Potency entry in assay [1], in assay [2], in [3], in [4] and in assay [5] was “inactive” each time. In addition, the call in assay [7], in assay [8], in [9] and in [10] was inactive.
As to `C=CC(C)=O`, the Potency result in [1], in assay [2], in assay [3], in assay [4], in [5] and in assay [6] was “inactive” throughout. Moreover, the call in assay [7], in [8] and in assay [10] was inactive.
On to `CC(C)=CCOc1c2occc2cc2ccc(=O)oc12`, for which the Potency result in [1], in assay [2], in [3], in assay [4], in assay [5] and in [6] was “inactive” in each case. In addition, the compound was called inactive in assay [7], in [8] and in assay [10].
`N#CCc1ccccc1`: the Potency entry in [1], in assay [2], in assay [3], in [4], in [5] and in [6] was “inactive” each time. The call in assay [7], in assay [8], in assay [9] and in assay [10] was inactive.
`[O-][Cl+]O`: the Potency result in assay [1], in assay [2], in assay [3], in assay [4], in assay [5] and in [6] was “inactive” throughout. The compound was classed as inactive in assay [7], in [9] and in assay [10].
Turning to `Cn1sc(Cl)cc1=O`, the Potency entry in assay [1], in assay [2], in assay [3], in [4], in assay [5] and in [6] was “inactive” in each case. Further, the outcome in assay [7], in assay [8], in assay [9] and in assay [10] was inactive.
On to `Brc1ccc(Oc2ccccc2)cc1`, for which the Potency entry in assay [1], in [2], in assay [3], in assay [4], in [5] and in assay [6] was “inactive” throughout. The call in assay [7], in [8], in assay [9] and in assay [10] was inactive.
For `O=C(NCc1cccnc1)Nc1ccc([N+](=O)[O-])cc1`, the Potency result in assay [1], in [2], in [3], in assay [4] and in assay [5] was “inactive” in each case. Also, the Potency in assay [6] is 24.3 µM (active). Further, the compound was classed as inactive in [7], in assay [9] and in [10].
On to `Nc1ccc(N=Nc2ccc(-c3ccc(N=Nc4c(S(=O)(=O)O)cc5cc(S(=O)(=O)O)c(N=Nc6ccccc6)c(O)c5c4N)cc3)cc2)c(N)c1`, for which the Potency entry in [1], in assay [2], in assay [3], in assay [4] and in assay [5] was “inactive” in each case. Moreover, the Potency in assay [6] is 6.24 µM (active). For the same compound, the compound was classed as inactive in assay [7], in assay [8], in assay [9] and in [10].
On to `CCOP(=O)(OCC)SCCSCC`, for which the Potency entry in assay [1], in assay [2], in [3], in assay [4], in assay [5] and in [6] was “inactive” in each case. In addition, the outcome in [7], in assay [8] and in [10] was inactive.
With `COC(N)=O`, the Potency entry in [1], in assay [2], in assay [3], in [4], in assay [5] and in assay [6] was “inactive” in each case. Moreover, the compound was called inactive in [7], in [8], in assay [9] and in [10].
`CN1C(=O)NC(=O)C(C)(C2=CCCCC2)C1=O` (stereo unspecified): the Potency result in [1], in assay [2], in assay [3], in assay [4], in assay [5] and in assay [6] was “inactive” in each case. Also, the outcome in [7], in assay [8], in [9] and in assay [10] was inactive.
With `CCCCCCCCOC(=O)c1ccc(C(=O)OCCCCCCCC)c(C(=O)OCCCCCCCC)c1`, the Potency result in assay [1], in assay [2], in [3], in assay [4], in assay [5] and in [6] was “inactive” throughout. Besides, the compound was called inactive in [7], in assay [8], in [9] and in assay [10].
For `CCN(C)N=O`, the Potency result in assay [1], in [2], in assay [3], in [4] and in assay [5] was “inactive” throughout. In assay [6], the Potency was 1.9 µM (active). For the same compound, the result in assay [7], in assay [8], in [9] and in assay [10] was inactive.
Take `CC/C(=N\OC/C=C/Cl)C1=C(O)CC(C2CCOCC2)CC1=O` (stereo unspecified): the Potency entry in assay [1], in [2], in assay [3], in assay [4], in assay [5] and in assay [6] was “inactive” each time. The compound was called inactive in assay [7], in assay [8], in assay [9] and in [10].
On to `c1ccc(CN2CCNCC2)cc1`, for which the Potency entry in assay [1], in [2], in assay [3], in assay [4], in assay [5] and in [6] was “inactive” in each case. The compound was classed as inactive in assay [7], in assay [9] and in [10].
`ClC=C(Cl)Cl`: the Potency result in [1], in [2], in [3], in assay [4], in assay [5] and in [6] was “inactive” throughout. In addition, the outcome in [7], in assay [9] and in assay [10] was inactive.
Regarding `CCCCCCCCCC(=O)O[C@H]1CC[C@H]2[C@@H]3CCC4=CC(=O)CC[C@@H]4[C@H]3CC[C@]12C`, the Potency entry in assay [1], in assay [2], in assay [3], in assay [4], in assay [5] and in assay [6] was “inactive” in each case. Moreover, the call in [7], in [8], in assay [9] and in assay [10] was inactive.
As to `Cc1cc(=O)[nH]o1`, the Potency entry in [1], in assay [2], in assay [3], in assay [4], in assay [5] and in assay [6] was “inactive” in each case. Further, the call in [7], in [8], in assay [9] and in assay [10] was inactive.
On to `IC(I)=C(I)I`, for which the Potency in [1] was 12.2 µM (active); in assay [3], 48.6 µM (active); in [4], 27.3 µM (active); in [6], 4.33 µM (active). In addition, the Potency entry in [2] and in assay [5] was “inactive” throughout. In addition, the call in assay [7], in assay [8], in assay [9] and in assay [10] was inactive.
With `Nc1nc(N)nc(N)n1`, the Potency result in assay [1], in [2], in assay [3], in assay [4], in assay [5] and in assay [6] was “inactive” in each case. The outcome in [7], in assay [8] and in [10] was inactive.
As to `CC(c1ccc(O)cc1)(c1ccc(O)cc1)c1ccc(O)cc1`, the values for the Potency in [1], in assay [3] and in assay [6] were 6.86 µM (active), 6.86 µM (active) and 48.6 µM (active), respectively. Moreover, the Potency result in assay [2], in assay [4] and in assay [5] was “inactive” throughout. Further, the compound was classed as inactive in [7], in assay [8], in assay [9] and in assay [10].
